Reference: ChEMBL document CHEMBL1961873, “Compounds: GSK PKIS; Assays: Nanosyn kinase panel” (2012)

target: MAP kinase-activated protein kinase 3 (Homo sapiens) (UniProt Q16644); conditions: at 1 µM
Sequence (Q16644 whole entry, looked up): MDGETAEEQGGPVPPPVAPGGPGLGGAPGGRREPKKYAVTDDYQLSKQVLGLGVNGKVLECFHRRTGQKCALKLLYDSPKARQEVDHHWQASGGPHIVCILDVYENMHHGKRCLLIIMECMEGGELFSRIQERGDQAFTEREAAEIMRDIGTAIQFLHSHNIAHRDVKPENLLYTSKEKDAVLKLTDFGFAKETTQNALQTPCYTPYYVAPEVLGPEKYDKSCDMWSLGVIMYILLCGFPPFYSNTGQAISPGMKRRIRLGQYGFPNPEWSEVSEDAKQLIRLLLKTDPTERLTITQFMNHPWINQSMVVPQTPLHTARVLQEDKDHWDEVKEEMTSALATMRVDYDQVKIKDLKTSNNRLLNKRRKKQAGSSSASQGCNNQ

**Q.** With `O=C(Nc1n[nH]c2cc(-c3ccccc3)ccc12)C1CC1` as the compound, how does the inhibition read?
**A.** Its inhibition is 4.31%.

**Q.** How did the inhibition turn out when `Cc1ccc(C(=O)NC2CCC2)cc1-c1ccc(C(=O)NCC2CC2)cc1` was run?
**A.** Its inhibition is 18.9%.

**Q.** For `O=C(Nc1n[nH]c2cc(-c3cc(F)ccc3F)ccc12)C1CC1`, which inhibition is on record?
**A.** The inhibition was 3.99%.

**Q.** How did the inhibition turn out when `CNC(=O)c1cncc(/C=C/c2c(C)cccc2C)c1` was run?
**A.** Its inhibition is 0.25%.

**Q.** With `O=C(Nc1n[nH]c2nc(-c3ccc(O)cc3)c(Br)cc12)C1CC1` as the compound, how does the inhibition read?
**A.** Its inhibition is 5.6%.

**Q.** Which inhibition does the source give for `NS(=O)(=O)c1ccc(N/N=C2\C(=O)Nc3ccc(-c4cnco4)cc32)cc1` here?
**A.** The inhibition was -0.48%.

**Q.** `Fc1ccc(-c2ncn(CCCN3CCOCC3)c2-c2ccncc2)cc1` was tested. Which inhibition did it give?
**A.** The inhibition was 14.5%.

**Q.** Which inhibition does the source give for `C[C@@H](Oc1cc(-n2cnc3ccc(OCC4CCN(C)CC4)cc32)sc1C(N)=O)c1ccccc1Cl` here?
**A.** Its inhibition is 3.34%.

**Q.** `CCc1ccc(Oc2nccc(-c3c(-c4ccc(F)cc4)ncn3C3CCNCC3)n2)cc1` was tested. Which inhibition did it give?
**A.** Its inhibition is 37.5%.

**Q.** For `COc1cccc(/C=N/Nc2ncnc3c2cnn3-c2cccc(OC)c2)c1`, which inhibition is on record?
**A.** Its inhibition is 2.33%.

**Q.** With `COc1ccc2cc(-c3c(-c4ccncc4)nc(-c4ccc(S(C)(=O)=O)cc4C)n3C)ccc2c1` as the compound, how does the inhibition read?
**A.** The inhibition was 1.63%.

**Q.** For `CS(=O)(=O)CCNCc1ccc(-c2ccc3ncnc(Nc4ccc(OCc5ccccc5)c(Br)c4)c3c2)o1`, which inhibition is on record?
**A.** Its inhibition is 2.03%.

**Q.** With `Fc1ccc(-c2ncn(C3CCNCC3)c2-c2ccnc(Oc3ccc(Oc4ccccc4)cc3)n2)cc1` as the compound, how does the inhibition read?
**A.** Its inhibition is 46.2%.

**Q.** `O=C1Nc2ccc(I)cc2C1=Cc1cc(Br)c(O)c(Br)c1` was tested. Which inhibition did it give?
**A.** Its inhibition is 3.75%.

**Q.** `COc1cc(Nc2ncc3c(C)nc(-c4cccc(Oc5ccccc5)c4)n3n2)cc(OC)c1OC` was tested. Which inhibition did it give?
**A.** The inhibition was 7.79%.

**Q.** Which inhibition does the source give for `CN1CCN(CCCNc2nc3ccc(Oc4ccc(NC(=O)Nc5cc(C(F)(F)F)ccc5F)cc4)cc3[nH]2)CC1` here?
**A.** The inhibition was 18.3%.

**Q.** With `COc1cc(Nc2ncc(-c3ccccc3)o2)cc(OC)c1OC` as the compound, how does the inhibition read?
**A.** The inhibition was -2.22%.

**Q.** How did the inhibition turn out when `COc1ccc(C2=C(N3CCc4ccccc43)C(=O)NC2=O)cc1` was run?
**A.** The inhibition was 5.21%.

**Q.** With `Cc1ccc(C(=O)NC(C)C)cc1-c1ccc(C(=O)NCC2CC2)cc1` as the compound, how does the inhibition read?
**A.** The inhibition was 9.15%.

**Q.** For `NC(=O)c1cc(-c2ccc(F)cc2)cc(-c2ccncc2)c1N`, which inhibition is on record?
**A.** The inhibition was 5.82%.

**Q.** For `Clc1ccc(CNc2nccc(-c3cnn4ncccc34)n2)cc1`, which inhibition is on record?
**A.** Its inhibition is 7.89%.

**Q.** Which inhibition does the source give for `O=C1Nc2ccccc2/C1=C/Nc1ccc(-n2cncn2)cc1` here?
**A.** Its inhibition is 3.15%.

**Q.** How did the inhibition turn out when `Fc1ccc(-c2ncn(C3CCNCC3)c2-c2ccnc(Oc3ccc(F)c(F)c3)n2)cc1` was run?
**A.** The inhibition was 31.3%.

**Q.** How did the inhibition turn out when `CN(c1ccc(NC(=O)Nc2c(Cl)cccc2Cl)cc1)c1ccnc(Nc2cccc(CS(C)(=O)=O)c2)n1` was run?
**A.** Its inhibition is 0.31%.

**Q.** With `NC(=O)Cc1ccccc1Oc1nccc(-c2c(-c3ccc(F)cc3)ncn2C2CCNCC2)n1` as the compound, how does the inhibition read?
**A.** Its inhibition is 28.7%.

**Q.** With `CN(C)CCOc1ccc(-c2cc(-c3ccc4c(c3)CCC4=NO)c(-c3ccncc3)o2)cc1` as the compound, how does the inhibition read?
**A.** Its inhibition is -1.84%.

**Q.** For `CN(C)c1ccc2c(c1)/C(=C/Nc1ccc(S(N)(=O)=O)cc1)C(=O)N2`, which inhibition is on record?
**A.** Its inhibition is -0.05%.

**Q.** Which inhibition does the source give for `COc1cc(C)c(N(C)C(=O)CN(C)C)cc1Nc1nc(Nc2cccc(F)c2C(N)=O)c2cc[nH]c2n1` here?
**A.** Its inhibition is 0.17%.

**Q.** For `O=C(NCC1CC1)c1ccc(-c2cccc(C(=O)NC3CC3)c2)cc1`, which inhibition is on record?
**A.** The inhibition was 3.94%.

**Q.** For `COc1cc(N2CCN(C(C)C)CC2)ccc1Nc1nc(Nc2ccc(F)cc2C(=O)NC[C@@H](O)CO)c2cc[nH]c2n1`, which inhibition is on record?
**A.** Its inhibition is 4.3%.

**Q.** Which inhibition does the source give for `NC(=O)c1ccc(Oc2nccc(-c3c(-c4ccc(F)cc4)ncn3C3CCNCC3)n2)cc1` here?
**A.** Its inhibition is 30.8%.

**Q.** `COc1cc2ncn(-c3cc(OCCc4ccccc4)c(C(N)=O)s3)c2cc1OC` was tested. Which inhibition did it give?
**A.** Its inhibition is 4.28%.

**Q.** `CCc1cccc(CC)c1/C=C/c1cncc(C(=O)NC)c1` was tested. Which inhibition did it give?
**A.** The inhibition was 3.44%.

**Q.** How did the inhibition turn out when `COc1ccc2cc(-c3c(-c4ccncc4)nc(-c4ccc([S+](C)[O-])cc4C)n3C)ccc2c1` (stereo not drawn) was run?
**A.** Its inhibition is -5.38%.

target: Serine/threonine-protein kinase MARK1 (Homo sapiens) (UniProt Q9P0L2); conditions: at 0.1 µM
Sequence (Q9P0L2 whole entry, looked up): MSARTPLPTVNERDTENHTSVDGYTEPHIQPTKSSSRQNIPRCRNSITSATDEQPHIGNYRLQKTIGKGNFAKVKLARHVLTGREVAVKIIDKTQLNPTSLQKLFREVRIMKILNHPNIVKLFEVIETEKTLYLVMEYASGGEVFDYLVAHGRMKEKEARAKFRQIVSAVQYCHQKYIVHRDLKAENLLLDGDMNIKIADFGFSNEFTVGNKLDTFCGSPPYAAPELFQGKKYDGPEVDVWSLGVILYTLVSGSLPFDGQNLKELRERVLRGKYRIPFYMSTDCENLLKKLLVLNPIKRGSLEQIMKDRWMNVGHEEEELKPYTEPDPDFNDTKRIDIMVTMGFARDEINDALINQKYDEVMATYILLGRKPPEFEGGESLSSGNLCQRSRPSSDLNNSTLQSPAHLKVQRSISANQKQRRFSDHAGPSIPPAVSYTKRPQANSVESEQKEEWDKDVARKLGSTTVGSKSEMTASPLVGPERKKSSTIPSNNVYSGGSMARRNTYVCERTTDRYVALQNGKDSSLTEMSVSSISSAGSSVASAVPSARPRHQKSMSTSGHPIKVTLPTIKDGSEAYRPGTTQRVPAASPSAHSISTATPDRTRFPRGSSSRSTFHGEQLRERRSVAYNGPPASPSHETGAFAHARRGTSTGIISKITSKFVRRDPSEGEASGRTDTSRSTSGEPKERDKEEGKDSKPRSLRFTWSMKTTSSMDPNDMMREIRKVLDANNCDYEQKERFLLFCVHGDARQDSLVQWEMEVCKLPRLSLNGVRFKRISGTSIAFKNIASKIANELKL

**Q.** With `O=C(Nc1n[nH]c2cc(-c3ccccc3)ccc12)C1CC1` as the compound, how does the inhibition read?
**A.** The inhibition was 4.97%.

**Q.** With `Cc1ccc(C(=O)NC2CCC2)cc1-c1ccc(C(=O)NCC2CC2)cc1` as the compound, how does the inhibition read?
**A.** Its inhibition is 2.6%.

**Q.** Which inhibition does the source give for `O=C(Nc1n[nH]c2cc(-c3cc(F)ccc3F)ccc12)C1CC1` here?
**A.** Its inhibition is 2.47%.

**Q.** With `CNC(=O)c1cncc(/C=C/c2c(C)cccc2C)c1` as the compound, how does the inhibition read?
**A.** The inhibition was 0.88%.

**Q.** Which inhibition does the source give for `O=C(Nc1n[nH]c2nc(-c3ccc(O)cc3)c(Br)cc12)C1CC1` here?
**A.** The inhibition was 3.94%.

**Q.** With `NS(=O)(=O)c1ccc(N/N=C2\C(=O)Nc3ccc(-c4cnco4)cc32)cc1` as the compound, how does the inhibition read?
**A.** The inhibition was 2.3%.

**Q.** For `Fc1ccc(-c2ncn(CCCN3CCOCC3)c2-c2ccncc2)cc1`, which inhibition is on record?
**A.** Its inhibition is 0.51%.

**Q.** How did the inhibition turn out when `C[C@@H](Oc1cc(-n2cnc3ccc(OCC4CCN(C)CC4)cc32)sc1C(N)=O)c1ccccc1Cl` was run?
**A.** The inhibition was 3.83%.

**Q.** Which inhibition does the source give for `CCc1ccc(Oc2nccc(-c3c(-c4ccc(F)cc4)ncn3C3CCNCC3)n2)cc1` here?
**A.** The inhibition was 3.13%.

**Q.** With `COc1cccc(/C=N/Nc2ncnc3c2cnn3-c2cccc(OC)c2)c1` as the compound, how does the inhibition read?
**A.** Its inhibition is 0.69%.

**Q.** Which inhibition does the source give for `COc1ccc2cc(-c3c(-c4ccncc4)nc(-c4ccc(S(C)(=O)=O)cc4C)n3C)ccc2c1` here?
**A.** The inhibition was 3.38%.

**Q.** Which inhibition does the source give for `CS(=O)(=O)CCNCc1ccc(-c2ccc3ncnc(Nc4ccc(OCc5ccccc5)c(Br)c4)c3c2)o1` here?
**A.** The inhibition was 1.99%.

**Q.** With `Fc1ccc(-c2ncn(C3CCNCC3)c2-c2ccnc(Oc3ccc(Oc4ccccc4)cc3)n2)cc1` as the compound, how does the inhibition read?
**A.** Its inhibition is 2.1%.

**Q.** How did the inhibition turn out when `O=C1Nc2ccc(I)cc2C1=Cc1cc(Br)c(O)c(Br)c1` was run?
**A.** Its inhibition is 0.84%.

**Q.** For `COc1cc(Nc2ncc3c(C)nc(-c4cccc(Oc5ccccc5)c4)n3n2)cc(OC)c1OC`, which inhibition is on record?
**A.** Its inhibition is 1.87%.

**Q.** How did the inhibition turn out when `CN1CCN(CCCNc2nc3ccc(Oc4ccc(NC(=O)Nc5cc(C(F)(F)F)ccc5F)cc4)cc3[nH]2)CC1` was run?
**A.** Its inhibition is 0.78%.

**Q.** Which inhibition does the source give for `COc1cc(Nc2ncc(-c3ccccc3)o2)cc(OC)c1OC` here?
**A.** Its inhibition is 2.34%.

**Q.** `COc1ccc(C2=C(N3CCc4ccccc43)C(=O)NC2=O)cc1` was tested. Which inhibition did it give?
**A.** Its inhibition is 3.48%.

**Q.** `Cc1ccc(C(=O)NC(C)C)cc1-c1ccc(C(=O)NCC2CC2)cc1` was tested. Which inhibition did it give?
**A.** Its inhibition is 0.27%.

**Q.** Which inhibition does the source give for `NC(=O)c1cc(-c2ccc(F)cc2)cc(-c2ccncc2)c1N` here?
**A.** Its inhibition is 2.29%.

**Q.** With `Clc1ccc(CNc2nccc(-c3cnn4ncccc34)n2)cc1` as the compound, how does the inhibition read?
**A.** Its inhibition is 1.55%.

**Q.** For `O=C1Nc2ccccc2/C1=C/Nc1ccc(-n2cncn2)cc1`, which inhibition is on record?
**A.** The inhibition was 5.86%.

**Q.** How did the inhibition turn out when `Fc1ccc(-c2ncn(C3CCNCC3)c2-c2ccnc(Oc3ccc(F)c(F)c3)n2)cc1` was run?
**A.** The inhibition was 2.93%.

**Q.** For `CN(c1ccc(NC(=O)Nc2c(Cl)cccc2Cl)cc1)c1ccnc(Nc2cccc(CS(C)(=O)=O)c2)n1`, which inhibition is on record?
**A.** Its inhibition is 3.52%.

**Q.** `NC(=O)Cc1ccccc1Oc1nccc(-c2c(-c3ccc(F)cc3)ncn2C2CCNCC2)n1` was tested. Which inhibition did it give?
**A.** Its inhibition is 2.13%.

**Q.** How did the inhibition turn out when `CN(C)CCOc1ccc(-c2cc(-c3ccc4c(c3)CCC4=NO)c(-c3ccncc3)o2)cc1` was run?
**A.** The inhibition was -2.08%.

**Q.** `CN(C)c1ccc2c(c1)/C(=C/Nc1ccc(S(N)(=O)=O)cc1)C(=O)N2` was tested. Which inhibition did it give?
**A.** Its inhibition is 6.96%.

**Q.** Which inhibition does the source give for `COc1cc(C)c(N(C)C(=O)CN(C)C)cc1Nc1nc(Nc2cccc(F)c2C(N)=O)c2cc[nH]c2n1` here?
**A.** The inhibition was 0.72%.

**Q.** For `O=C(NCC1CC1)c1ccc(-c2cccc(C(=O)NC3CC3)c2)cc1`, which inhibition is on record?
**A.** Its inhibition is 2.23%.

**Q.** For `COc1cc(N2CCN(C(C)C)CC2)ccc1Nc1nc(Nc2ccc(F)cc2C(=O)NC[C@@H](O)CO)c2cc[nH]c2n1`, which inhibition is on record?
**A.** Its inhibition is 3.88%.

**Q.** For `NC(=O)c1ccc(Oc2nccc(-c3c(-c4ccc(F)cc4)ncn3C3CCNCC3)n2)cc1`, which inhibition is on record?
**A.** Its inhibition is 2.78%.

**Q.** How did the inhibition turn out when `COc1cc2ncn(-c3cc(OCCc4ccccc4)c(C(N)=O)s3)c2cc1OC` was run?
**A.** The inhibition was 3.11%.

**Q.** `CCc1cccc(CC)c1/C=C/c1cncc(C(=O)NC)c1` was tested. Which inhibition did it give?
**A.** The inhibition was 2.28%.

**Q.** How did the inhibition turn out when `COc1ccc2cc(-c3c(-c4ccncc4)nc(-c4ccc([S+](C)[O-])cc4C)n3C)ccc2c1` (stereo not drawn) was run?
**A.** Its inhibition is -1.01%.
